Bioassay records as filed in PubChem BioAssay.
APOBEC3A inh: blocks human APOBEC3A ssDNA deamination; AID 493011; hit rate 0.41% among 330,000; recombinant A3A, FAM/TAMRA ssDNA deamination fluorescence; P31941; inhibition, % at 20 µM;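 active = at least 40% inhibition at 20 µM here, with at most 30% in a related deaminase screen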;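 also: plate controls were A3A with DMSO for no effect and wells lacking A3A enzyme for full effect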
Target sequence (P31941 whole entry, looked up): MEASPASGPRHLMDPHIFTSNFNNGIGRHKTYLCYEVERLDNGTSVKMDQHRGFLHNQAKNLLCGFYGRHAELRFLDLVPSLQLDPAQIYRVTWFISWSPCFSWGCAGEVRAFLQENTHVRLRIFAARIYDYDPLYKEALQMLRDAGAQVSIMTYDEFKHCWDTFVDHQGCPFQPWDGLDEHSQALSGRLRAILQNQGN
NALP1 yeast inh: blocks the NALP1 inflammasome reconstituted in yeast; S. cerevisiae NALP1/ASC/caspase-1 growth, X-gal OD620, 72 h; inhibition, % at 10 µM; hit rate 0.61% among 280,000; in the data active = inhibition mostly above about 24%, no sharp cut-off; inactive = mostly below about 32%
A3G deaminase: APOBEC3G (human) deaminase inhibition; Q9HC16; recombinant A3G, ssDNA deamination FAM/TAMRA fluorescence; inhibition, % at 20 µM; hit rate 0.28% among 330,000; AID 493012;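 active = inhibition of at least 40% at 20 µM, with no more than 30% in the related APOBEC3A deaminase screen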;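 also: plate controls were DMSO wells with A3G for no effect and wells lacking A3G enzyme for full effect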
Target sequence (Q9HC16 whole entry, looked up): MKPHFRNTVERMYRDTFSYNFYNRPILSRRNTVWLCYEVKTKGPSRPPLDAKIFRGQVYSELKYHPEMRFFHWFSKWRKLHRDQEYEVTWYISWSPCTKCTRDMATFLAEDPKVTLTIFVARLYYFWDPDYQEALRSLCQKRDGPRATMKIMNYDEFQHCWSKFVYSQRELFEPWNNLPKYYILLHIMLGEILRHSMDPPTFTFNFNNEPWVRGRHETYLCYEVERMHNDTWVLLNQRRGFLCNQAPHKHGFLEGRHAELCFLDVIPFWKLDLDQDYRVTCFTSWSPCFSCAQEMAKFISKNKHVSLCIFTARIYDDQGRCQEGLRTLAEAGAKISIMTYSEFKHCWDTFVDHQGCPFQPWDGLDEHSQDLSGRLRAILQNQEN
PolyA inhibitor: inhibitors of polyadenylation in S. cerevisiae | S. cerevisiae SKY197-pL101 polyadenylation reporter, beta-gal luminescence; efflux-impaired pdr1/pdr3 knockout yeast; score 100 = 6 SD above DMSO | activity score, % at 12 µM | hit rate 0.02% among 300,000 | AID 1875;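 active = lowest replicate activity score at least 50, where 100 means six control SD above control mean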;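 also: yeast exposed to compound for 9 h at 30 °C; higher score means more reporter readthrough which indicates perturbed polyadenylation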
Active calls of the source: *; · = no result shown. This is a sample that favours compounds with a hit; in the whole collection about 1.2% have one here.

SMILES	APOBEC3A inh	NALP1 yeast inh	A3G deaminase	PolyA inhibitor
CC[C@]1(C(=O)OC)[C@H]2C(=O)N(Cc3ccccc3)C(=O)[C@H]2[C@H]2CN(C)C(=NC)N21	0	·	-2	·
Cc1ccc(CN2CCN(/N=C/c3ccccc3)CC2)cc1	2	-10	6	-5
CC(C)c1cc(C(=O)N2CCCC(N3CCN(c4ccc(F)cc4)CC3)C2)n(C)n1 (stereo not given)	-7	2	-5	1
Cc1cccc(C)c1NC(=O)C1CCCN(CCCc2ccccc2)C1 (stereo not given)	·	42*	·	·
CCOC(=O)CN1C(=O)N[C@@H](CCc2ccccc2)[C@@H](C(=O)OC)[C@H]1C	-5	·	-14	5
O=C(NCc1cccc(Cl)c1)N1CCN(S(=O)(=O)c2ccccc2F)CC1	-7	6	-12	-10
CCOC(=O)CN1C(=O)C(=O)N(Cc2c(F)cccc2Cl)C1=O	2	10	1	-4
O=C(CN1CCSC1=NCc1ccccc1)c1ccc(Cl)c(Cl)c1	-1	46*	-4	10
CCC(CC)NC(=O)C1CCN(S(=O)(=O)c2cccs2)CC1	-5	33*	-6	20
COc1ccc(OC)c(NC(=O)C2CCN(S(=O)(=O)c3cccs3)CC2)c1	2	39*	-1	3
Cc1ccc(C(=O)c2nccn2C)cc1C	-1	9	-7	-12
COc1cc(NC(=O)C(C)N2CCN(C(=O)C3CC3)CC2)cc(OC)c1 (stereo not given)	8	·	-6	·
CCOC(=O)C1CCCN(C(=O)Nc2c(-c3ccccc3)noc2C)C1 (stereo not given)	-1	36*	-2	-9
COc1ccccc1-c1n[nH]c(=S)n1N	-6	-10	-2	22
CCc1nnc(NC(=O)CSc2nnc(CNc3ccc(F)cc3)n2C2CCCCC2)s1	-1	32*	-3	-4
Brc1ccc(-c2nnc3ccc(N4CCN(c5ccccc5)CC4)nn23)cc1	-2	30*	-4	7
O=c1/c(=C/c2ccccn2)sc2nc3ccccc3n12	-1	2	-4	6
COc1ccc(C(C)(C)C)cc1NC(=O)C1=CC=CN2CCS(=O)(=O)N=C12	1	·	-7	·
COc1cc([N+](=O)[O-])c2ncsc2c1	-4	20	-3	3
COc1ccc(C2c3[nH]c4ccccc4c3CCN2CCCn2cccn2)c(C)c1C (stereo not given)	0	51*	-3	6
CCc1ccc(NC2=NCC(c3ccccc3)S2)cc1 (stereo not given)	2	35*	-8	14
CC(C)C(NC(=O)c1ccccc1)C(=O)OCn1nnc2ccccc2c1=O (stereo not given)	3	·	-3	·
O=C(COC(=O)/C=C/c1cccs1)NC(=O)Cc1ccccc1	-3	-18	-7	2
COc1ccc(-c2n[nH]c(=S)n2/N=C/c2cccn2C)cc1	-4	34	37	-14
O=C(N/N=C/c1cccc(Oc2ccccc2)c1)c1cccc(Br)c1	-3	9	-5	-12
SMILES	APOBEC3A inh	NALP1 yeast inh	A3G deaminase	PolyA inhibitor
NS(=O)(=O)c1ccc(Oc2ccc(S(N)(=O)=O)cc2)cc1	0	-17	-4	-1
CN(C)CCCNc1nc(-c2ccccc2)nc2ccccc12	-1	0	-8	1
CC(C)=C1C2CCC1C1C(=O)N(NC(=O)COc3ccc(Cl)c(C)c3)C(=O)C21 (stereo not given)	0	41*	-7	9
Cc1ccc(S(=O)(=O)N2CCN(c3ccccc3)CC2)s1	-1	·	-4	·
COc1ccc(OC)c(C2CC(=O)N3CN(c4cccc(Cl)c4)CSC3=C2C#N)c1 (stereo not given)	0	-8	39	-6
CCN(CC)C(=O)CCCOc1ccc(Cl)cc1Cl	0	16	0	-5
Cn1c(O)c(N=Nc2ccccc2)c2ccccc21	0	22	-3	-11
O=C(c1c(Cl)cccc1Cl)N1CCN(c2ccccn2)CC1	-6	-6	-10	-5
O=C(NCCCn1ccnc1)c1ccc(-c2cccc(Cl)c2Cl)o1	-1	·	-4	·
Cc1ccc(OCCn2cc(/C=C(\C#N)C(=O)NCC3CCCO3)c3ccccc32)cc1C (stereo not given)	0	45*	-3	6
COc1cc(-c2noc(C)c2/C=C/c2ccc(OC(C)=O)cc2)cc(OC)c1OC	-1	-7	-8	-13
C=CCSC(=S)NC1CCS(=O)(=O)C1 (stereo not given)	-2	82*	-3	6
O=C(NC(=S)Nc1ccccc1)c1cc([N+](=O)[O-])ccc1N1CCOCC1	0	26*	7	-27
CCOC(=O)COc1ccccc1/C=C\[N+](=O)[O-]	·	102*	·	-92
COCCn1c(C)cc(C(=O)COC(=O)c2cccc(O)c2)c1C	-2	·	-3	-17
NNC(=O)c1ccc2nc(-c3ccc(Br)cc3)cn2c1	-5	39*	3	-19
COC(=O)CN(c1ccccc1C)S(C)(=O)=O	1	31*	-8	6
CC(=O)Oc1ccccc1/C=C/c1nc2ccccc2c(=O)o1	1	11	-2	1
O=C(CCN1CCN(c2ccccc2)CC1)Nc1ccccc1	-5	-20	-9	-7
O=C(C#Cc1ccccc1)c1ccco1	-2	44*	-5	-108
Fc1ccccc1NC(=S)NCCc1cccc(Cl)c1	-3	30*	-5	·
CCn1cc(C(=O)NCCc2ccc(OC)cc2)c(=O)c2ccc(C)nc21	-1	10	-11	6
CCN1CCN(CC(=O)N2N=C(c3ccc(OC)cc3)CC2c2ccc(OC)cc2)C(=O)C1=O (stereo not given)	4	20*	-2	-4
Cn1c(N)c(C(=O)CSc2nnc(-c3ccccc3F)n2C2CC2)c(=O)n(C)c1=O	3	34*	-4	14
CC(C)(Cl)C1Cc2cc3ccc(=O)oc3cc2O1 (stereo not given)	-5	24*	-9	-3
OCC#CCSc1nnc(-c2ccncc2)o1	-3	31*	-7	-4
Cc1ccc(C(=O)OCC(=O)NC(C)C)cc1S(=O)(=O)N1CCOCC1	6	24*	2	7
O=C1c2ccc(-c3ccc(Cl)c(C(F)(F)F)c3)cc2S(=O)(=O)c2cccc(C(=O)N3CCN(c4ccc(Cl)cn4)CC3)c21	1	·	-6	·
Cc1ccc(-n2ncc3c(NCc4ccccc4)ncnc32)cc1	-2	41*	-6	-11
Cc1ccc(-c2nnn(CC(=O)N(c3cccc(F)c3)C(C(=O)NC3CCCC3)c3ccncc3)n2)o1 (stereo not given)	3	35*	2	-2
